Screening data (PubChem BioAssay)
MCF10A rereplic = DNA re-replication induction in MCF 10a cells. Potency, µM (doses to about 46.1 µM), usual class: activators. 2.9% of 350,000 active. MCF 10A DNA re-replication, Hoechst nuclear intensity, 48 h. AID 624296; further: nearly all actives have a fitted effect of over 50% in size
ELG1 repair inh = ELG1-dependent DNA repair inhibition. 2.3% of 330,000 active. Potency, µM (highest dose often 46.1 µM), hits mostly inhibitors. AID 504467. HEK293T ELG1-luciferase reporter, luminescence, 16 h; DNA damage induced by 5-fluorouridine; further: nearly all actives have a fitted effect of over 55% in size
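In this reporter screen, reduction of luminescence relative to DMSO vehicle indicated activity. Compounds and 5-fluorouridine were added together to 2,000 cells per well, incubated for 16 hr at 37 °C, then developed with ONE-Glo.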
KB-V1 MDR tox = kills drug-selected multidrug resistant KB-V1 cells. Potency, µM (top dose mostly 46.1 µM), hits mostly cytotoxic. KB-V1 MDR cells viability, CellTiter-Glo, 72 h. 3.4% of 400,000 active. AID 1347076; further: nearly all actives have a fitted effect of over 60% in size
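Cytotoxicity via CellTiter-Glo luminescence after 72 h compound exposure at 37 degrees C. Cells: drug-selected KB-V1 line, DMEM phenol-red free plus 10% FBS. Compounds tested at multiple concentrations; normalized data fitted to concentration-effect curves.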
SW480 rerep = induces DNA re-replication in SW480 colon adenocarcinoma cells; SW480 DNA re-replication, Hoechst DNA content imaging, 48 h; Potency, µM (titrated, usually from 46.1 µM), most hits filed as activators; 1.8% of 340,000 active; AID 624297; further: nearly all actives have a fitted effect of over 55% in size
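Hoechst fluorescence of nuclei (405 nm excitation, 500-530 nm emission) measured by plate-scanning imager after 48 hr compound exposure at 37 C; re-replication scored as increased number of nuclei with elevated intensity.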
KB-3-1 cytotox = kills parental KB-3-1 adenocarcinoma cells. AID 1347075. KB-3-1 viability, CellTiter-Glo ATP luminescence, 72 h. 1.4% of 400,000 active. Potency, µM (highest dose often 46.1 µM), usual class: cytotoxic; further: nearly all actives have a fitted effect of over 60% in size
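Parental KB-3-1 adenocarcinoma cells in phenol-red-free DMEM with 10% FBS were pin-treated with compounds at several concentrations, incubated 72 h at 37 °C, and viability read by CellTiter-Glo luminescence; concentration-effect curves were fitted after normalization.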
Hits are given with their value; n = inactive; u = inconclusive; x = no result given; ! = not confirmed by another sample; [ ] = dose if it differs, or a comment. A selection: hits, their analogues and other compounds. The true share with any hit is near 8.1%. The call rests on the fitted dose curve; in most records, active means well fitted curve in the direction sought with a large enough effect; inconclusive means small, poorly fitted or top-dose-only effect, or another doubt; inactive means no such curve, though single readings can be large; an effect the other way counts as inactive or inconclusive.

SMILES	MCF10A rereplic	ELG1 repair inh	KB-V1 MDR tox	SW480 rerep	KB-3-1 cytotox
Cc1c2c(n3c(nc4ccccc43)c1C#N)N(CCN(C)C)CC2	16.4µM	n	n	9.2µM	n
CC(C)c1cc(Cn2c3ccccc3c(=O)n2C(C)Cn2cc(CCCC#N)nn2)on1 (stereo not given)	x	x	n	x	n
O=C(CCCSc1ccccc1)Nc1nc(-c2ccco2)c(-c2ccco2)s1	14.6µM	u	u	n	n
COC(=O)c1ccc(-n2cnc(Cl)n2)c(F)c1	n	n	n	n	n
CC(C)c1ccc(NC(=O)c2ccc3oc(=O)c(S(=O)(=O)c4ccc(F)cc4)cc3c2)cc1	x	x	n	x	n
COc1ccc(N(CC(=O)NC2CCCCC2)S(=O)(=O)c2cccs2)cc1	n	u	n	n	n
CC(C)(C)c1ccc(C(=O)Nc2ccc(C(=O)NCc3cccnc3)cc2)cc1	n	0.517µM	n	u	n
CCC1CSC(Nc2ccc(C(=O)/C=C/c3ccc(Oc4ccccc4)cc3)cc2)=N1 (stereo not given)	u	n	18µM	u	u
N#C/C(=N\Nc1ccc(Cl)c(Cl)c1)C(=O)C1CC1	u	u	u	n	16µM
COc1cccc(N2CCN(Cc3nc4scc(-c5ccccc5)c4c(=O)[nH]3)CC2)c1	10µM	u	9.2µM	u	u
CCCCC1(C)NC(=O)c2c(C)sc(C(=O)OCC)c2N1 (stereo not given)	u	n	u	n	n
CC(=O)c1ccc(Nc2nc3ccccc3nc2NS(=O)(=O)c2cccs2)cc1	15µM	12µM	u	n	u
CC(C)(C)c1ccc(C(=O)OCc2c(-c3ccccc3)ncc3ccccc23)cc1	n	n	n	n	n
COc1ccc(NC(C)=O)cc1S(=O)(=O)NC(Cc1ccccc1)C(=O)NCc1ccccc1C (stereo not given)	n	n	n	n	n
COC(=O)c1c(NC(=O)c2ccc(S(=O)(=O)N3CCCCC3C)cc2)sc2c1CCN(C(C)C)C2 (stereo not given)	x	x	n	x	n
CC(C)c1ccc(C(=O)NC(=S)NCc2cccnc2)cc1	u	n	2.91µM	n	u
O=C(NC1CCCC1)c1cccc(S(=O)(=O)N2CCCC2)c1	n	n	n	n	n
O=C(Nc1nnc(-c2ccccc2)o1)Nc1ccccc1Cl	n	n	n	n	n
CCOC(=O)c1cc(C(=O)NN)c(=O)[nH]c1C	n	n	n	n	n
COc1cc(-c2nc3ccc(C)cn3c2Nc2ccc3c(c2)OCCO3)ccc1O	21µM	n	n	n	n
CCc1c(C)nc2[nH]ncn2c1=O	n	x	n	n	n
CCN=c1sc(C(=O)NCCc2ccccc2)cc(=O)n1CC	u	n	u	u	u
COc1ccc(CN2CC(=O)N(c3ccc(C)c(C)c3)C2=S)cc1OC	n	16.4µM	u	n	n
CCC(C(=O)NCc1ccc(F)cc1)N(CCc1ccccc1)C(=O)c1snc(C(N)=O)c1N (stereo not given)	u	n	n	u	n
CC1(C)Cc2c(sc(NC(=O)COc3ccc(Cl)cc3)c2C#N)C(C)(C)N1	u	n	n	u	n
SMILES	MCF10A rereplic	ELG1 repair inh	KB-V1 MDR tox	SW480 rerep	KB-3-1 cytotox
Cc1nn(CC(C)C(=O)N2CCN(S(=O)(=O)c3ccc(Cl)cc3)CC2)c(C)c1C (stereo not given)	n	n	21µM	n	n
CN1CCC(=C2c3ccccc3Sc3ccccc32)CC1	27µM	x	u	u	n
COc1ccc(-c2nnn(CC(=O)N(CC(=O)NC3CCCC3)Cc3cccs3)n2)cc1OC	n	u	12µM	n	n
CCc1ccccc1NC(=O)CN1CCN(C(=O)c2ccc(OCc3cn4ccccc4n3)cc2)CC1	n	6.5µM	n	n	n
Cc1cc(NC(=O)CC(C)(C)C)nc2c1c(=O)oc1ccccc12	n	n	n	u	n
CCCn1c2c(c(=N)c3c1CCC3)CCCC2	u	n	u	n	u
CNCc1ccccc1Sc1ccc(OC)cc1	u	n	n	n	n
Cc1cc(=O)oc2ccc(OCC(=O)N3CCc4ccccc43)cc12	n	n	n	n[9.22 µM]	n
COC(=O)C(CC(C)C)N(Cc1cc(OC)cc(OC)c1)S(=O)(=O)c1ccccc1Br (stereo not given)	n	u	n	21µM	n
CCOC(=O)c1ccc(N2C(=O)c3n[nH]c(C)c3C2c2ccc(CC)cc2)cc1 (stereo not given)	x	x	n	x	n
O=C(Nc1ccccc1Br)C1CC(=O)N(c2ccc3c4c(cccc24)CC3)C1 (stereo not given)	21µM	u	u	u	4.6µM
CCOC(=O)c1nc(C)nc(Sc2n[nH]c(-c3cc(C(F)(F)F)cc(C(F)(F)F)c3)n2)c1C	16µM	n	n	n	n
CP(C)(=O)CCP(=O)(c1ccccc1)c1ccccc1	n	n	n	n	n
CSc1ccccc1NC(=O)CN(C)C(=O)c1ccc(NC(=O)c2cccs2)cc1	n	21µM	u	n	n
Oc1[nH]c2ccccc2c1N=NC(=S)NCC1CCCO1 (stereo not given)	n	u	12µM	n	n
COc1ccccc1-c1cc(C(=O)NCCCN2CCOCC2)no1	n	u	n	n	n
CN1C(=O)/C(=C\C=C2/CCCN2C)N(C)C1=S	n	u	n	n	n
CCN(CC1COc2ccccc2O1)S(=O)(=O)c1ccc(C)cc1 (stereo not given)	n	n	23.1µM	n	n
Cc1nnc(C)n1/N=C/c1cccs1	n	n	n	n	n
O=C(Nc1ccc(-c2ccccc2)cc1)c1ccccc1	u	n	n	n	21µM
Cc1cccc(/C=C/c2cccs2)n1	x	x	n	x	2.3µM
CCOC(=O)Cc1nnc(NC(=O)c2ncn[nH]2)s1	n	n	n	n	n
O=C1CC(c2ccc(F)cc2)Cc2nc(N3CCN(c4ccccc4)CC3)ncc21 (stereo not given)	u	u	n	n	n
CC(=O)Nc1ccc(N2C(=O)c3cccc4c(O)ccc(c34)C2=O)cc1	n	n	n	n	n
CC[N+]1(C)CCC(O)(c2ccc(OC)cc2)C(C(=O)c2ccc(OC)cc2)C1 (stereo not given)	4.6µM	x	u	2.9µM	u
O=C(O)CCCC(=O)NNc1nc(-c2ccccc2)c2cc(Cl)ccc2n1	n	n	n	n	n
NC1=NC(S)C2N=CN=C2N1 (stereo not given)	u	x	x	n	x
O=C(/C=C/c1ccccc1)Nc1ccc(Cl)cn1	u	u	u	14.6µM	18.4µM
